{"source": "the supplement of paper PMC9262897", "about": "“Low-cost anti-mycobacterial drug discovery using engineered E. coli” (Nature Communications, 2022)", "note": "Structures can show the parent of a compound that is named as a salt. ± gives the standard deviation of the averaged measurements.", "data": [{"tested_on": "E. coli TESEC Mtb DapB", "test": "growth (OD600 after 10 h); higher = more growth (less inhibition)", "settings": "arabinose induction (level): Low; compound 0.1 mM; raw OD600 reference: median of DMSO wells 0.227, cell-free background 0.041", "description": "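TESEC E. coli strains in which the native enzyme is deleted and replaced by arabinose-inducible Mtb Asd, DapB, CysH or TrpD, each grown in its selective medium. Strains were screened against the Prestwick library at 0.1 mM and 1% DMSO in 384-well format at low and high arabinose induction. Growth is read as OD600 after 10 h in triplicate.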", "values": [{"smiles": "CN(C)CCc1c[nH]c2ccc(Cn3cncn3)cc12", "note": "[Rizatriptan benzoate]", "growth": "0.211 ± 0.015"}, {"smiles": "COc1ccc(CCN(C)CCCC(C#N)(c2ccc(OC)c(OC)c2)C(C)C)cc1OC", "note": "(centres undefined) [Verapamil hydrochloride]", "growth": "0.248 ± 0.044"}, {"smiles": "CC1=C(/C=C/C(C)=C/C=C/C(C)=C\\C(=O)O)C(C)(C)CCC1", "note": "[Isotretinoin]", "growth": "0.195 ± 0.014"}, {"smiles": "CCCOc1cc(N)ccc1C(=O)OCCN(CC)CC", "note": "[Propoxycaine hydrochloride]", "growth": "0.22 ± 0.017"}, {"smiles": "CO/N=C(\\C(=O)N[C@@H]1C(=O)N2C(C(=O)O)=C(COC(C)=O)CS[C@H]12)c1csc(N)n1", "note": "[Cefotaxime sodium salt]", "growth": "0.0489 ± 0.0033"}, {"smiles": "Clc1ccc(Cn2c(CN3CCCC3)nc3ccccc32)cc1", "note": "[Clemizole hydrochloride]", "growth": "0.212 ± 0.079"}, {"smiles": "COc1ccccc1N1CCN(CCCCNC(=O)c2ccc3ccccc3c2)CC1", "growth": "0.2 ± 0.012"}, {"smiles": "CC[C@H](c1ccc(O)cc1)[C@@H](CC)c1ccc(O)cc1", "note": "[Hexestrol]", "growth": "0.054 ± 0.0072"}, {"smiles": "Cc1cc(N)c2ccccc2[n+]1CCCCCCCCCC[n+]1c(C)cc(N)c2ccccc21", "note": "[Dequalinium dichloride]", "growth": "0.0586 ± 0.0011"}, {"smiles": "Clc1ccc(Nc2nnc(Cc3ccncc3)c3ccccc23)cc1", "note": "[Vatalanib]", "growth": "0.15 ± 0.015"}, {"smiles": "NNc1nncc2ccccc12", "note": "[Hydralazine hydrochloride]", "growth": "0.229 ± 0.033"}, {"smiles": "NC(Cc1cc(I)c(Oc2cc(I)c(O)c(I)c2)c(I)c1)C(=O)O", "note": "(centres undefined) [Thyroxine (L)]", "growth": "0.243 ± 0.013"}, {"smiles": "Cc1onc(-c2c(F)cccc2Cl)c1C(=O)N[C@@H]1C(=O)N2[C@@H]1SC(C)(C)[C@@H]2C(=O)O", "note": "[Flucloxacillin sodium]", "growth": "0.259 ± 0.034"}, {"smiles": "C[C@H](N[C@@H](CCc1ccccc1)C(=O)O)C(=O)N1CCC[C@H]1C(=O)O", "note": "[Enalaprilat dihydrate]", "growth": "0.216 ± 0.022"}, {"smiles": "COCCOC(=O)C1=C(C)NC(C)=C(C(=O)OC/C=C/c2ccccc2)C1c1cccc([N+](=O)[O-])c1", "note": "(centres undefined) [Cilnidipine]", "growth": "0.21 ± 0.025"}, {"smiles": "CCCNCC(O)COc1ccccc1C(=O)CCc1ccccc1", "note": "(centres undefined) [Propafenone hydrochloride]", "growth": "0.185 ± 0.015"}, {"smiles": "Cn1nnc2c(C(N)=O)ncn2c1=O", "note": "[Temozolomide]", "growth": "0.211 ± 0.0067"}, {"smiles": "CCc1nn(CCCN2CCN(c3cccc(Cl)c3)CC2)c(=O)n1CCOc1ccccc1", "note": "[Nefazodone HCl]", "growth": "0.0483 ± 0.00036"}, {"smiles": "CC(=O)OCC(=O)[C@@]12OC3(CCCC3)O[C@@H]1C[C@H]1[C@@H]3CCC4=CC(=O)C=C[C@]4(C)[C@@]3(F)[C@@H](O)C[C@@]12C", "note": "[Amcinonide]", "growth": "0.265 ± 0.025"}, {"smiles": "COc1ccccc1O", "note": "[Guaiacol]", "growth": "0.202 ± 0.028"}, {"smiles": "C(=C\\c1ccccc1)/CN1CCN(C(c2ccccc2)c2ccccc2)CC1", "note": "[Cinnarizine]", "growth": "0.223 ± 0.019"}, {"smiles": "CCN(CC)C(C)CN1c2ccccc2Sc2ccccc21", "note": "(centres undefined) [Ethopropazine hydrochloride]", "growth": "0.236 ± 0.015"}, {"smiles": "CC(CCc1ccccc1)NCC(O)c1ccc(O)c(C(N)=O)c1", "note": "(centres undefined) [Labetalol hydrochloride]", "growth": "0.209 ± 0.017"}, {"smiles": "CN(Cc1cnc2nc(N)nc(N)c2n1)c1ccc(C(=O)N[C@@H](CCC(=O)O)C(=O)O)cc1", "note": "[Methotrexate]", "growth": "0.254 ± 0.022"}, {"smiles": "NS(=O)(=O)c1cc2c(cc1Cl)NC(CC1CCCC1)NS2(=O)=O", "note": "(centres undefined) [Cyclopenthiazide]", "growth": "0.214 ± 0.0079"}, {"smiles": "CC1(C)NC(=O)N(c2ccc([N+](=O)[O-])c(C(F)(F)F)c2)C1=O", "note": "[Nilutamide]", "growth": "0.252 ± 0.0066"}, {"smiles": "CC(=O)O[C@H]1C[C@@H]2CC[C@@H]3[C@H](CC[C@@]4(C)[C@H]3C[C@H]([N+]3(C)CCCCC3)[C@@H]4OC(C)=O)[C@@]2(C)C[C@@H]1N1CCCCC1", "note": "[Vecuronium bromide]", "growth": "0.216 ± 0.022"}, {"smiles": "Clc1ccc(C(Cn2ccnc2)OCc2csc3c(Cl)cccc23)c(Cl)c1", "note": "(centres undefined) [Sertaconazole nitrate]", "growth": "0.0671 ± 0.0089"}, {"smiles": "Cn1c(=O)c2c(ncn2C)n(C)c1=O", "note": "[Caffeine]", "growth": "0.228 ± 0.044"}, {"smiles": "C[N+]1(C)CCC(OC(=O)C(O)(c2ccccc2)C2CCCC2)C1", "note": "(centres undefined) [Glycopyrrolate]", "growth": "0.196 ± 0.011"}, {"smiles": "Clc1cccc(Cl)c1NC1=NCCN1", "note": "[Clonidine hydrochloride]", "growth": "0.26 ± 0.034"}, {"smiles": "Cc1cc(O)c(C(=O)N[C@@H](C(=O)N[C@@H]2C(=O)N3C(C(=O)O)=C(CSc4nnnn4C)CS[C@H]23)c2ccc(O)cc2)cn1", "note": "[Cefpiramide]", "growth": "0.239 ± 0.035"}, {"smiles": "C#C[C@]1(O)CC[C@H]2[C@@H]3CCC4=C(CCC(=O)C4)[C@H]3CC[C@@]21C", "note": "[Norethynodrel]", "growth": "0.17 ± 0.01"}, {"smiles": "Nc1ccc(O)c(C(=O)O)c1", "note": "[Mesalamine]", "growth": "0.213 ± 0.021"}]}]}
